Measurements: PubChem BioAssay
Activity calls are given as the source filed them. Unless noted, no rule for the calls is given here.

Key:
[1] = A549 cell viability effects, profiling panel, calcein-AM fluorescence, 48 h, basal (AID 1162); details: higher = more signal; also: test concentration not given here
[2] = adipocyte viability effects, profiling panel, cell-based, 3T3-L1 adipocytes, calcein-AM fluorescence, 48 h, basal (AID 1163); details: 3T3-L1 adipocytes viability, higher = more signal; also: test concentration not given here
[3] = HepG2 cell viability effects, profiling panel, calcein-AM fluorescence, 48 h, basal (AID 1164); details: higher = more signal; also: test concentration not given here
[4] = MM1S cell viability effects, profiling panel, calcein-AM fluorescence, 48 h, basal (AID 1165); details: higher = more signal;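 also: viability of MM1S multiple myeloma cells under basal unstimulated conditions; test concentration not given here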
[5] = basal RPMI8226 viability, no added stimulus, profiling panel, cell-based, calcein-AM fluorescence, 48 h, PK04 Diversity Set (AID 1166); details: RPMI8226 myeloma viability, higher = more signal;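 also: cells grown under basal conditions without added stimulus; test concentration not given here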
[6] = basal HepG2 mitochondrial membrane potential changes, profiling panel, cell-based, JC-1 fluorescence, 24 h, 100 nL compound (AID 1167); details: higher = more signal; also: test concentration not given here
[7] = basal 3T3-L1 adipocyte mitochondrial potential changes, profiling panel, cell-based, JC-1 fluorescence, 3T3-L1 adipocytes, 24 h, 100 nL compound (AID 1168); details: JC-1 mitochondrial fluorescence, higher = more signal, called active from +8 up or from −8 down; also: test concentration not given here
[8] = basal RPMI8226 mitochondrial membrane potential changes, profiling panel, cell-based, JC-1 fluorescence, 24 h, 100 nL compound (AID 1169); details: RPMI8226 myeloma, JC-1 mitochondrial potential fluorescence, higher = more signal; also: test concentration not given here
[9] = basal MM1S mitochondrial membrane potential changes, profiling panel, cell-based, JC-1 fluorescence, 24 h, 100 nL compound (AID 1170); details: higher = more signal; also: test concentration not given here
[10] = A549 lung cancer cell viability effects, profiling panel, resazurin fluorescence, 24 h, PK04 Diversity Set (AID 1171); details: higher = more signal, called active from +8 up or from −8 down; also: test concentration not given here
[11] = HepG2 liver cancer cell viability effects, profiling panel, resazurin fluorescence, 24 h, PK04 Diversity Set (AID 1172); details: higher = more signal; also: test concentration not given here
[12] = basal S. cerevisiae growth modulation, no modifier, primary screen, OD600, strain BY4716, 24 h, basal condition (AID 1173); details: OD600, 24 h, higher = more signal, called active from +8 up or from −8 down
[13] = MM1S myeloma cell viability, profiling panel, resazurin fluorescence, basal, 24 h, PK04 Diversity Set (AID 1174); details: higher = more signal, called active from +8 up or from −8 down;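 also: MM1S multiple myeloma cell line; test concentration not given here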
[14] = molecular target: Dihydroorotate dehydrogenase (quinone), mitochondrial (Plasmodium falciparum (isolate 3D7)) (UniProt Q08210); test: PfDHODH enzyme inhibitors, primary screen, biochemical, C-terminal His tag, absorbance 600 nm (AID 1175); details: DCIP absorbance 600 nm, higher = more signal, called active from +8 up or from −8 down;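 also: recombinant parasite enzyme with a five histidine tag at its C terminus; test concentration not given here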
[15] = P. aeruginosa biofilm formation inhibitors, primary screen, strain PAO1, LB-PBS medium, absorbance 600 nm (AID 1176); also: test concentration not given here; details: P. aeruginosa PAO1 growth/biofilm, A600, 12 h; higher = more signal
[16] = S. cerevisiae RM11-1a growth modifiers, primary screen, strain RM11-1a, OD600, basal, 24 h (AID 1177); details: OD600, 24 h, higher = more signal, called active from +8 up or from −8 down;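 also: cultures grown under basal conditions with no added stressor; test concentration not given here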
[17] = E. coli acrAB mutant growth effects, primary screen, E. coli filamentation inducers, strain DRC39, OD650, 24 h (AID 1178); details: higher = more signal, called active from +8 up or from −8 down;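 also: growth measured as culture turbidity by optical density at 650 nm; test concentration not given here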
[18] = E. coli acrAB mutant growth effects, primary screen, E. coli filamentation inducers, strain DRC39, OD650, 48 h (AID 1179);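 also: screen aims at cell division blockers that make cells filament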; details: E. coli DRC39 delta-acrAB growth, higher = more signal, called active from +8 up or from −8 down
[19] = RPMI8226 myeloma cell viability, profiling panel, resazurin fluorescence, basal, 24 h, PK04 Diversity Set (AID 1180); details: higher = more signal;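 also: RPMI8826 multiple myeloma cell line at 5000 cells per well; test concentration not given here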
[20] = molecular target: E3 ubiquitin-protein ligase XIAP (Homo sapiens) (UniProt P98170); test: XIAP binders, primary screen, biophysical, small-molecule microarray, fluorescence 635 nm (AID 1181); details: small-molecule microarray binding, higher = more signal;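 also: score merges 667 nm emission and signal to noise over triplicate slides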
E3 ubiquitin-protein ligase XIAP (Homo sapiens), sequence (P98170 whole entry, looked up): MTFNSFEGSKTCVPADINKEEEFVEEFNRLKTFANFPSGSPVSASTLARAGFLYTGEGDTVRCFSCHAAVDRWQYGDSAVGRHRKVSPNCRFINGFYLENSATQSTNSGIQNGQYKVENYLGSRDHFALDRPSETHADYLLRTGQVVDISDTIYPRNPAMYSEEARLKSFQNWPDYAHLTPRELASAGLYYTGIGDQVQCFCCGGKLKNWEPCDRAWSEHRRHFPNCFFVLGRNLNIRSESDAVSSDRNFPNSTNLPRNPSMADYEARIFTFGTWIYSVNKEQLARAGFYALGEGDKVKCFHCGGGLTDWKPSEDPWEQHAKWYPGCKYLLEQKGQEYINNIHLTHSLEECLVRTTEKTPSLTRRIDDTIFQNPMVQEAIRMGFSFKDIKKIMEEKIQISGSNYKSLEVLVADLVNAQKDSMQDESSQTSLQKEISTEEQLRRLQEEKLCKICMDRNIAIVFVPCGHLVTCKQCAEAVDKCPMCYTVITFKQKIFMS

Dihydroorotate dehydrogenase (quinone), mitochondrial (Plasmodium falciparum (isolate 3D7)), sequence (Q08210 whole entry, looked up): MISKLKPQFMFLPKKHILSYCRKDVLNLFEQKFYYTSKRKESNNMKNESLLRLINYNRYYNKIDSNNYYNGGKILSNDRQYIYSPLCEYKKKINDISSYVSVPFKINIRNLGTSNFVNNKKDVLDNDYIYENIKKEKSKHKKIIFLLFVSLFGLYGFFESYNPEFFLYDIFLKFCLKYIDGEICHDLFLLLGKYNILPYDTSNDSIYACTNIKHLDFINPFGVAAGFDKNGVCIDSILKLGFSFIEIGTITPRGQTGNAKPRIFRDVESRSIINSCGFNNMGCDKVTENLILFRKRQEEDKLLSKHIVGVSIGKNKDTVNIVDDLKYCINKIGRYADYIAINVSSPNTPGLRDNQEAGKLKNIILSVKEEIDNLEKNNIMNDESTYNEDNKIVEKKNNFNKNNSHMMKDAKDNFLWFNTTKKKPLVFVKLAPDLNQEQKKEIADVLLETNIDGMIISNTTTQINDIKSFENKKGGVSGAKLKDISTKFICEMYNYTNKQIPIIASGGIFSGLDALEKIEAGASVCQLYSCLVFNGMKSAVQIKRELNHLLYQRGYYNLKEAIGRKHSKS

SMILES | z-score [1] | z-score [2] | z-score [3] | z-score [4] | z-score [5] | z-score [6] | z-score [7] | z-score [8] | z-score [9] | z-score [10] | z-score [11] | z-score [12] | z-score [13] | composite z-score [14] | z-score [15] | z-score [16] | z-score [17] | z-score [18] | z-score [19] | composite z-score [20]
O=C1NC(=O)C2C1C=CC(C(O)c1ccco1)N2Nc1ccccn1 (stereo not given) | -0.291 | -0.0855 | -0.125 | -0.0456 | -0.529 | -1.33 | -0.688 (inactive) | 0.127 | -0.154 | -0.974 (inactive) | -1.32 | 0.461 (inactive) | -1.68 (inactive) | 0.257 (inactive) | 0.956 (inactive) | 0.254 (inactive) | -0.457 (inactive) | -0.21 (inactive) | -1.09 | -0.0342
C=CCOC(=O)[C@H]1[C@@H]2C(=O)O[C@@H](c3ccccc3)[C@@H](c3ccccc3)N2[C@@H](c2ccc(OCCOC(=O)[C@@H]3C[C@@H]4C(=O)N[C@@H](CCCCNC(C)=O)C(=O)N4[C@@H]3c3ccc(O)cc3)cc2)[C@]12C(=O)Nc1ccc(I)cc12 | -0.34 | 0.522 | -0.786 | -1.6 | -0.957 | -1.03 | 2.24 (inactive) | -0.744 | -0.888 | -0.389 (inactive) | -0.634 | 1.46 (inactive) | -1.77 (inactive) | 0.158 (inactive) | 1.55 (inactive) | 0.925 (inactive) | -0.508 (inactive) | -1.25 (inactive) | -0.533 | 0.026
NC(=O)NCC#Cc1ccc2c(c1)[C@]1(C(=O)N2)[C@H](C(=O)O)[C@H]2C(=O)O[C@H](c3ccccc3)[C@H](c3ccccc3)N2[C@@H]1c1ccc(OCCO)cc1 | 0.0179 | 0.359 | -0.519 | 0.231 | 0.12 | -2.3 | -0.483 (inactive) | 0.00293 | 0.12 | 0.721 (inactive) | 0.626 | 0.0086 (inactive) | 0.557 (inactive) | -0.932 (inactive) | 0.545 (inactive) | -0.285 (inactive) | -0.0444 (inactive) | -0.721 (inactive) | 0.547 | 0.361
C[C@]1(C(=O)NC2CC2)c2ccccc2C(=O)N(Cc2ccccc2)[C@H]1c1ccc(CO)cc1 | 0.395 | 1.51 | -0.577 | 0.855 | -0.655 | 1.66 | 0.195 (inactive) | -0.0462 | 0.263 | 0.54 (inactive) | -0.0738 | -0.886 (inactive) | 1.62 (inactive) | -0.806 (inactive) | 0.553 (inactive) | -1.02 (inactive) | 0.809 (inactive) | 0.653 (inactive) | 1.08 | -0.234
COC(=O)C(CC#Cc1ccc2c(c1)[C@]1(C(=O)N2)[C@H](c2ccccc2OCCO)N2[C@H](c3ccccc3)[C@H](c3ccccc3)OC(=O)[C@H]2[C@@H]1C(=O)NC[C@H](O)c1ccccc1)C(=O)OC | 1.24 | -0.625 | 0.876 | -3.38 | -4.55 | -1.12 | 1.01 (inactive) | -1.11 | -2.27 | 0.107 (inactive) | -0.248 | 1.61 (inactive) | -6.75 (inactive) | -4.58 (inactive) | 2.09 (inactive) | 2.22 (inactive) | 0.405 (inactive) | 0.615 (inactive) | -6.97 | 0.279
COCCCNC(=O)[C@]1(CCS(=O)(=O)c2ccccc2)N=C(c2ccc(OCCCO)cc2)O[C@@H]1c1ccccc1N=[N+]=[N-] | 0.76 | 0.108 | 0.683 | -1.41 | -0.311 | -0.0945 | -0.594 (inactive) | -0.986 | -0.754 | 0.265 (inactive) | 0.129 | 0.0817 (inactive) | -0.458 (inactive) | 0.887 (inactive) | 0.413 (inactive) | 0.771 (inactive) | 0.357 (inactive) | 0.0059 (inactive) | -0.998 | -0.199
COCCOC(=O)N1C(=O)[C@@]2(c3cc(C#CCCO)ccc31)[C@H](C(=O)Nc1nc3ccccc3s1)[C@H]1C(=O)O[C@H](c3ccccc3)[C@H](c3ccccc3)N1[C@@H]2c1ccccc1OCCO | -0.216 | 0.121 | -1.1 | -0.965 | -0.333 | -3.13 | -0.372 (inactive) | -0.183 | -0.744 | 0.513 (inactive) | 0.316 | 2.04 (inactive) | -0.459 (inactive) | 1.1 (inactive) | 1.7 (inactive) | 1.91 (inactive) | -0.0306 (inactive) | -0.339 (inactive) | -1.28 | -0.115
COCCOC(=O)N1C(=O)[C@@]2(c3cc(C#CC4=CCCCC4)ccc31)[C@H](C(=O)N1CCCCCCC1)[C@H]1C(=O)O[C@H](c3ccccc3)[C@H](c3ccccc3)N1[C@@H]2c1ccc(O)cc1 | 0.868 | 0.936 | 0.474 | -0.625 | -0.593 | -0.239 | 1.02 (inactive) | -0.386 | -0.272 | -1.09 (inactive) | 0.0166 | 0.566 (inactive) | 0.0499 (inactive) | -1.67 (inactive) | 1.51 (inactive) | 0.396 (inactive) | -0.698 (inactive) | -0.863 (inactive) | -0.258 | -0.0025
